# From PubChem BioAssay (Tox21)
# Results filed as inconclusive are left out. Entries that show only a call come without a potency. Calls of active or inactive are those of the source. Calls come from the whole dose curve.
# Target: Estrogen receptor (Homo sapiens) (UniProt P03372)
# Experiment: qHTS assay to identify small molecule agonists of the estrogen receptor alpha (ER-alpha) signaling pathway (AID 743075);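 note: HEK293 GripTite cells with ER-alpha and UAS-driven beta-lactamase reporter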
# Details: HEK293 ER-alpha-UAS-bla, beta-lactamase FRET ratio, 18 h; series mostly up to 70.1 µM
# Sequence of Estrogen receptor (Homo sapiens) (P03372 whole entry, looked up): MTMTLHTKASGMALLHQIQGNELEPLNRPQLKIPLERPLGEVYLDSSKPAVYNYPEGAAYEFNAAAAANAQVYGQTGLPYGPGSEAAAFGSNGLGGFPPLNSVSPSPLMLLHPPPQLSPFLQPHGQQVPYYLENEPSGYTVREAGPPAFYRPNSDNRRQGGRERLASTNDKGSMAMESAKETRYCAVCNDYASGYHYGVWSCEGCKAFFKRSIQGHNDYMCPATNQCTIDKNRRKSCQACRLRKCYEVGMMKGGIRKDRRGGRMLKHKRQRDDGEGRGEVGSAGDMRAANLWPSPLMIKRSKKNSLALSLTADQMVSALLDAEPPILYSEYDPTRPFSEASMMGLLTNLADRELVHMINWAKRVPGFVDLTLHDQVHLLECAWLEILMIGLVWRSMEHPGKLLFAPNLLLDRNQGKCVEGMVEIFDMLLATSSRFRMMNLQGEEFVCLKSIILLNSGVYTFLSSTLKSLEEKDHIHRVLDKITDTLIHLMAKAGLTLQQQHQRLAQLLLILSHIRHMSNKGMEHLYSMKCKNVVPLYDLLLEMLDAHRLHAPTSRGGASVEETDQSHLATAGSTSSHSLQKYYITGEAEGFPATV
row,Compound,Potency
1,NC(=O)Nc1ccccc1,inactive
2,CCCc1cc(C(N)=S)ccn1,inactive
3,CC(C(=O)O)c1ccc(CC2CCCC2=O)cc1 (stereo unspecified),inactive
4,CC(C)(C)NCCNC(C)(C)C,inactive
5,C=C1CC[C@H]2C[C@@H]1C2(C)C,inactive
6,OCCCC1CCCCC1,inactive
7,CCN1CCC[C@H]1CNC(=O)c1c(O)c(Cl)cc(Cl)c1OC,inactive
8,COCCCOCCCOC,inactive
9,CC(=O)Nc1ccc(S(N)(=O)=O)cc1,inactive
10,CN1CCC(=C2c3ccccc3CC(=O)c3sccc32)CC1,inactive
11,Cc1ccc(C#N)cc1,inactive
12,N=c1nc(N2CCCCC2)cc(N)n1O,inactive
13,CC(C)c1cc2c(cc1S(=O)(=O)O)[C@@]1(C)CCC[C@@](C)(C(=O)O)[C@@H]1CC2,inactive
14,Nc1ccc(S(=O)(=O)Nc2ccnn2-c2ccccc2)cc1,inactive
15,CO[Si](CCCOCC1CO1)(OC)OC (stereo unspecified),inactive
16,Nc1cc(=O)[nH]c(N)n1,inactive
17,CCN(CC)CCNC(=O)c1cc(S(C)(=O)=O)ccc1OC,inactive
18,Cc1cc2c(cc1S(N)(=O)=O)S(=O)(=O)CCC2,inactive
19,CC/C=C\CCOC(C)=O,inactive
20,Cc1cc(O)cc2c1O[C@](C)(CCC[C@H](C)CCC[C@H](C)CCCC(C)C)CC2,inactive
21,CC(C)(C)c1nnc(NS(=O)(=O)c2ccccc2)s1,inactive
22,CS(=O)(=O)O,inactive
23,O=c1n(CCO)c(=O)n(CCO)c(=O)n1CCO,inactive
24,Cc1ccc(Cl)cc1Cl,inactive
25,CC(C[N+](C)(C)C)OC(N)=O (stereo unspecified),inactive
26,Cc1nc2c([nH]1)c(=O)n(C)c(=O)n2Cc1ccco1,inactive
